# Laboratory results reported in the supplement of paper PMC10037445.
# Over roughly 2,900 compounds, “IRF Lucia reporter activity, fold change vs agonist alone” has its median near 0.9; the highest 2% begin near 2.8. For the sample, the highest values were picked, then their nearest neighbours and some compounds at random.
# Columns and labels:
# RAW-Dual [1] = test: IRF Lucia reporter activity, fold change vs agonist alone; higher = enhanced IRF activity; settings: library stock concentration (final ~1000-fold dilution): 10 mM; cytotoxicity flag (confluency mask): not cytotoxic; agonist: MPLA (TLR4) […]
# Summary of the method: (§1)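 RAW-Dual macrophages (50,000 cells/well in DMEM, 384-well plates) received 50 nL of library stock by pin tool, then a PRR agonist 1 h later, and were kept at 37 °C, 5% CO2. After 20 hours, supernatant was read for IRF by QuantiLuc luminescence and for NF-κB by QuantiBlue absorbance at 620 nm. Reporter activity is fold change over agonist-alone wells. Cytotoxic wells had IncuCyte confluency below 70% of agonist controls in both mask sets.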
# RAW-Dual [2] = test: IRF Lucia reporter activity, fold change vs agonist alone; cytotoxicity flag (confluency mask): not cytotoxic; higher = enhanced IRF activity
# Summary of the method: as §1
# RAW-Dual [3] = test: IRF Lucia reporter activity, fold change vs agonist alone; cytotoxicity flag (confluency mask): cytotoxic (confluency <70% of control); higher = enhanced IRF activity
# Summary of the method: as §1
# [4] = agonist: 3'3'-cGAMP (STING) 10 ug/mL
smiles,measurement,setting,value
CCCc1nc(C)c2c(=O)[nH]c(-c3cc(S(=O)(=O)N4CCN(CC)CC4)ccc3OCC)nn12.Cl.O.O.O,IRF Lucia reporter activity,RAW-Dual [1],0.917
CCCc1nc(C)c2c(=O)[nH]c(-c3cc(S(=O)(=O)N4CCN(CC)CC4)ccc3OCC)nn12.Cl.O.O.O (library stock concentration (final ~1000-fold dilution): 10 mM),IRF Lucia reporter activity,RAW-Dual [2]; [4],0.839
same,IRF Lucia reporter activity,RAW-Dual [2]; agonist: LPS (TLR4) 0.1 ug/mL,0.967
O=C(NCCN1CCOCC1)Nc1nc2ccc(Sc3nnc4ccc(-c5ccc(F)cc5)nn34)cc2s1 (library stock concentration (final ~1000-fold dilution): 10 mM),IRF Lucia reporter activity,RAW-Dual [2]; [4],1.09
same,IRF Lucia reporter activity,RAW-Dual [2]; agonist: LPS (TLR4) 0.1 ug/mL,1.23
O=C(NCCN1CCOCC1)Nc1nc2ccc(Sc3nnc4ccc(-c5ccc(F)cc5)nn34)cc2s1,IRF Lucia reporter activity,RAW-Dual [1],0.994
CC1=C(CSC(=S)N2CCCCC2)C(=O)c2ccccc2C1=O (library stock concentration (final ~1000-fold dilution): 10 mM),IRF Lucia reporter activity,RAW-Dual [3]; [4],0.553
same,IRF Lucia reporter activity,RAW-Dual [3]; agonist: LPS (TLR4) 0.1 ug/mL,0.0143
COc1cc2c(cc1OC(C)C)C(c1ccc(Cl)cc1)N(c1ccc(N(C)CC3CCC(N4CCN(C)C(=O)C4)CC3)cc1)C(=O)C2 (stereo not drawn) (library stock concentration (final ~1000-fold dilution): 10 mM),IRF Lucia reporter activity,RAW-Dual [2]; [4],0.135
same,IRF Lucia reporter activity,RAW-Dual [2]; agonist: LPS (TLR4) 0.1 ug/mL,1.35
CC(N)C1CCC(C(=O)Nc2ccncc2)CC1.Cl.Cl (stereo not drawn) (library stock concentration (final ~1000-fold dilution): 10 mM),IRF Lucia reporter activity,RAW-Dual [2]; [4],0.926
same,IRF Lucia reporter activity,RAW-Dual [2]; agonist: LPS (TLR4) 0.1 ug/mL,0.81
CC(N)C1CCC(C(=O)Nc2ccncc2)CC1.Cl.Cl (stereo not drawn),IRF Lucia reporter activity,RAW-Dual [1],0.773
Oc1cccc(-c2nc(N3CCOCC3)c3oc4ncccc4c3n2)c1 (library stock concentration (final ~1000-fold dilution): 10 mM),IRF Lucia reporter activity,RAW-Dual [2]; [4],0.381
same,IRF Lucia reporter activity,RAW-Dual [2]; agonist: LPS (TLR4) 0.1 ug/mL,1.94
Nc1ccc(-c2cccc(C(=O)Nc3cnc4nc(N5CCOCC5)oc4c3)n2)cn1 (library stock concentration (final ~1000-fold dilution): 10 mM),IRF Lucia reporter activity,RAW-Dual [2]; [4],0.717
same,IRF Lucia reporter activity,RAW-Dual [2]; agonist: LPS (TLR4) 0.1 ug/mL,1.48
Nc1ccc(C(=O)Nc2cccc(-c3nc(N4CCOCC4)c4oc5ncccc5c4n3)c2)cn1,IRF Lucia reporter activity,RAW-Dual [1],3.52
Nc1ccc(C(=O)Nc2cccc(-c3nc(N4CCOCC4)c4oc5ncccc5c4n3)c2)cn1 (library stock concentration (final ~1000-fold dilution): 10 mM),IRF Lucia reporter activity,RAW-Dual [2]; [4],0.205
same,IRF Lucia reporter activity,RAW-Dual [2]; agonist: LPS (TLR4) 0.1 ug/mL,3.93
Oc1cccc(-c2nc(N3CCOCC3)c3oc4ncccc4c3n2)c1,IRF Lucia reporter activity,RAW-Dual [1],1.42
O=C(CCCCCCC(=O)N/N=C/c1ccc(N(c2ccccc2)c2ccccc2)cc1)NO (library stock concentration (final ~1000-fold dilution): 10 mM),IRF Lucia reporter activity,RAW-Dual [3]; [4],0.0199
same,IRF Lucia reporter activity,RAW-Dual [3]; agonist: LPS (TLR4) 0.1 ug/mL,0.533
